CYP2C9 inhib – blocks human cytochrome P450 2C9 | P11712 | CYP2C9 Supersomes, luciferin-H conversion, luminescence | inhibition, % at 5 µM | hit rate 20% among 96,000 | AID 777;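 active = blocking of liver enzyme CYP2C9 beyond about 50% at 5 µM, limit read from the data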
CYP2C9 activ – activators of human CYP2C9; hit rate 1.4% among 96,000; P11712; activation factor at 5 µM; recombinant CYP2C9, luciferin-H conversion, luminescence; stronger effect = higher value; factor 1 = untreated enzyme, 0 = blocked;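 active = activation factor of 2 or more for CYP2C9 at a 5 µM dose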
Measles CPE – protection of cells from measles virus; hit rate 1.5% among 140,000; AID 841; protection (pct of control), % at 4 µM; Measles virus-infected cells, CPE protection, absorbance; in the data active = protection mostly above about 24%, no sharp cut-off; inactive = mostly below about 26%
CYP2C19 activ – cytochrome P450 2C19 (human) activation | P33261 | recombinant CYP2C19, luciferin-H EGE luminescence; stronger effect = higher value; 0 = fully inhibited enzyme, 1 = untreated enzyme | activation factor at 5 µM | 96,000 tested, under 10 active | AID 1025;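 active = activation factor of at least 2 at 5 µM in the primary screen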
Target sequence (P33261 whole entry, looked up): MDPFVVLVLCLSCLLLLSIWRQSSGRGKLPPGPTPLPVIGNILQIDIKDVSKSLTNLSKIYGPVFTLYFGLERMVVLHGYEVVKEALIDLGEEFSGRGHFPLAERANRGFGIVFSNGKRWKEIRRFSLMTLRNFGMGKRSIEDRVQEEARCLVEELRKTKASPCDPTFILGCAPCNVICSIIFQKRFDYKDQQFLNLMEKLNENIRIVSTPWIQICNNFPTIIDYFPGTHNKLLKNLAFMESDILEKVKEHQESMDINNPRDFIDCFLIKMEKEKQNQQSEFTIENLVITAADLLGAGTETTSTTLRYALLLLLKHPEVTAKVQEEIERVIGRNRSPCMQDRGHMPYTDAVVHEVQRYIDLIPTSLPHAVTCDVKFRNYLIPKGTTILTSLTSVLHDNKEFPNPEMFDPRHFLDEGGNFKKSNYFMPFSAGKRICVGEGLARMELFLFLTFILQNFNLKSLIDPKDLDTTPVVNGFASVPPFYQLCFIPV
CYP2C19 inhib – human CYP2C19 inhibition; P33261; CYP2C19 Supersomes, luciferin-H EGE luminescence, 30 min; inhibition, % at 5 µM; hit rate 21% among 96,000; AID 778;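 active = CYP2C19 inhibition above a set limit at 5 µM in the primary screen, cut at about 50% in these data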
Hits are given with their value. The list is not random: actives were taken first. Their share in the collection is about 22%.

How did COc1ccc(-c2oc(/N=C/N3CCOCC3)c(C#N)c2-c2ccc(OC)cc2)cc1 do in these assays?
CYP2C9 inhib: 89.5; CYP2C9 activ: inactive; Measles CPE: inactive; CYP2C19 activ: inactive; CYP2C19 inhib: 63.7

Results for COc1ccccc1N1CCN(C(=O)c2ccc(C(C)(C)C)cc2)CC1 ?
CYP2C9 inhib: 90.9; CYP2C9 activ: inactive; Measles CPE: inactive; CYP2C19 activ: inactive; CYP2C19 inhib: 75.2

What do the screens show for `NCCc1nnc(SCc2ccccc2)o1`?
CYP2C9 inhib: 65.7; CYP2C9 activ: inactive; Measles CPE: inactive; CYP2C19 activ: inactive; CYP2C19 inhib: 78.7

What do the screens show for `COc1cccc(NC(=O)CN2CCC(C)CC2)c1`?
CYP2C9 inhib: 54; CYP2C9 activ: inactive; Measles CPE: inactive; CYP2C19 activ: inactive; CYP2C19 inhib: 90

What do the screens show for `COc1ccccc1NS(=O)(=O)c1cc(C(=O)NCc2ccco2)ccc1C`?
CYP2C9 inhib: inactive; CYP2C9 activ: inactive; Measles CPE: inactive; CYP2C19 activ: inactive; CYP2C19 inhib: 61.1

What do the screens show for `O=C(Nc1cccs1)Nc1ccc(F)cc1F`?
Measles CPE: inactive

How did CC(=O)c1c(C)nn(C(=O)N2CCOCC2)c1C do in these assays?
CYP2C9 inhib: inactive; CYP2C9 activ: inactive; CYP2C19 activ: inactive; CYP2C19 inhib: inactive

How did O=C(CSc1nc(-c2ccccc2)c(-c2ccccc2)[nH]1)NCc1ccco1 do in these assays?
CYP2C9 inhib: 50; CYP2C9 activ: inactive; Measles CPE: inactive; CYP2C19 activ: inactive; CYP2C19 inhib: inactive

How did CC1Nc2nc(N(C)C)[nH]c(=O)c2NC1C (configuration not stated) do in these assays?
Measles CPE: inactive

What do the screens show for `Cc1ccc(N(CC(=O)NC2CC3CCC2C3)S(C)(=O)=O)cc1C` (configuration not stated)?
CYP2C9 inhib: inactive; CYP2C9 activ: inactive; Measles CPE: inactive; CYP2C19 activ: inactive; CYP2C19 inhib: 73.2

How did Cc1cccc(C)c1NC(=O)C1(N(Cc2ccco2)C(=O)c2ccccn2)CCCC1 do in these assays?
CYP2C9 inhib: 62.7; CYP2C9 activ: inactive; Measles CPE: inactive; CYP2C19 activ: inactive; CYP2C19 inhib: inactive

What do the screens show for `Cc1oc(-c2ccccc2F)nc1CS(=O)CC(=O)NCc1ccc2c(c1)OCO2` (configuration not stated)?
CYP2C9 inhib: 53; CYP2C9 activ: inactive; Measles CPE: inactive; CYP2C19 activ: inactive; CYP2C19 inhib: 62

Results for COc1ccc(CCN2C(=S)NC3CC2(C)Oc2ccc([N+](=O)[O-])cc23)cc1OC (configuration not stated) ?
CYP2C9 inhib: 72; CYP2C9 activ: inactive; Measles CPE: inactive; CYP2C19 activ: inactive; CYP2C19 inhib: inactive

Results for CCOC(=O)N1CCN(c2ccc(C(C)=O)cc2F)CC1 ?
Measles CPE: inactive

How did CCn1nc(C(=O)OCc2c(C)noc2C)c2ccccc2c1=O do in these assays?
CYP2C9 inhib: 76.1; CYP2C9 activ: inactive; Measles CPE: inactive; CYP2C19 activ: inactive; CYP2C19 inhib: inactive

Results for O=C(Nc1cccs1)Nc1ccc(Br)cc1F ?
Measles CPE: inactive

How did CCc1nc(SCc2ccccn2)c2c(=O)n(C)c(=O)n(C)c2n1 do in these assays?
Measles CPE: inactive

What do the screens show for `c1ccc(CSc2nnc(-c3sccc3-n3cccc3)o2)cc1`?
CYP2C9 inhib: inactive; CYP2C9 activ: inactive; Measles CPE: inactive; CYP2C19 activ: inactive; CYP2C19 inhib: inactive

Results for CC1(C)Cc2nc(N3CCOCC3)c(C#N)cc2CO1 ?
CYP2C9 inhib: inactive; CYP2C9 activ: inactive; Measles CPE: 17.9; CYP2C19 activ: inactive; CYP2C19 inhib: inactive

How did COc1ccc(NC(=O)CN2CCN(CC(=O)Nc3ccccc3F)CC2)cc1OC do in these assays?
CYP2C9 inhib: inactive; CYP2C9 activ: inactive; Measles CPE: inactive; CYP2C19 activ: inactive; CYP2C19 inhib: inactive

How did CC(C)c1[nH]c(=O)c(C#N)c2c1COC(C)(C)C2 do in these assays?
CYP2C9 inhib: inactive; CYP2C9 activ: inactive; Measles CPE: inactive; CYP2C19 activ: inactive; CYP2C19 inhib: inactive

How did COc1ccc(Cn2nnnc2CN(Cc2cc3cc(C)ccc3[nH]c2=O)C2CCCC2)cc1 do in these assays?
CYP2C9 inhib: inactive; CYP2C9 activ: inactive; Measles CPE: inactive; CYP2C19 activ: inactive; CYP2C19 inhib: inactive

How did Cc1ccc(S(=O)(=O)/C(C#N)=C/c2c(N3CCC(C(N)=O)CC3)nc3c(C)cccn3c2=O)cc1 do in these assays?
CYP2C9 inhib: 80.5; CYP2C9 activ: inactive; Measles CPE: inactive; CYP2C19 activ: inactive; CYP2C19 inhib: inactive

What do the screens show for `COC(=O)c1ccc(COc2ccc3c(C)c(C)c(=O)oc3c2)o1`?
CYP2C9 inhib: inactive; CYP2C9 activ: inactive; Measles CPE: inactive; CYP2C19 activ: inactive; CYP2C19 inhib: inactive

What do the screens show for `Cc1oc(-c2ccccc2Cl)nc1CS(=O)CC(=O)NCc1cccs1` (configuration not stated)?
CYP2C9 inhib: 69; CYP2C9 activ: inactive; Measles CPE: inactive; CYP2C19 activ: inactive; CYP2C19 inhib: 71

How did Clc1ccc(Cn2ncc3c(N4CCCCC4)ncnc32)c(Cl)c1 do in these assays?
CYP2C9 inhib: inactive; CYP2C9 activ: inactive; Measles CPE: inactive; CYP2C19 activ: inactive; CYP2C19 inhib: inactive

Results for O=C(COC(=O)c1ccccc1Nc1ccccc1)NCc1ccccc1 ?
Measles CPE: inactive

What do the screens show for `Cc1ccc(NC2=C(N3CCOCC3)C(=O)c3ccccc3C2=O)cc1`?
CYP2C9 inhib: 57; CYP2C9 activ: inactive; Measles CPE: inactive; CYP2C19 activ: inactive; CYP2C19 inhib: inactive

What do the screens show for `CC1CCc2c(nc3ncnn3c2N2CC(C)OC(C)C2)C1` (configuration not stated)?
CYP2C9 inhib: inactive; CYP2C9 activ: inactive; Measles CPE: inactive; CYP2C19 activ: inactive; CYP2C19 inhib: inactive

Results for Cc1ccc(NC(=O)C(NC2CCCc3ccccc32)c2ccccc2)c([N+](=O)[O-])c1 (configuration not stated) ?
Measles CPE: inactive

Results for CCCC1CCC(=NNC(=O)CNc2ccc(OC)cc2)CC1 (configuration not stated) ?
Measles CPE: inactive

Results for COC12NC(=O)N(C)C1(OC)C(=O)N(C)C(=O)N2C (configuration not stated) ?
Measles CPE: inactive

How did CS(=O)(=O)N1CCC(C(=O)Nc2cccc(C(F)(F)F)c2)CC1 do in these assays?
CYP2C9 inhib: inactive; CYP2C9 activ: inactive; Measles CPE: inactive; CYP2C19 activ: inactive; CYP2C19 inhib: inactive

How did COc1cc(OC)c(OC)cc1/C=N/NC(=O)C[n+]1ccccc1 do in these assays?
Measles CPE: inactive

What do the screens show for `CCN(C(=O)CCc1nc(-c2ccccc2F)no1)c1cc(OC)ccc1OC`?
CYP2C9 inhib: 94; CYP2C9 activ: inactive; Measles CPE: inactive; CYP2C19 activ: inactive; CYP2C19 inhib: 94

Assay outcomes deposited in PubChem by several laboratories.
